According to PubChem BioAssay (NCI):
The panel holds about 83,000 compounds, 20% with a hit somewhere; the sample as a whole holds those more often.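 Results are percent growth after 48 hours of single-concentration exposure. 100 means growth as in untreated cells, lower positive values show inhibition; negative values down to -100 show cell death.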 Activity calls are given as the source filed them. How the source made its calls: active means growth percent below 10; inactive means the rest.

Key:
Assay in all cases: NCI-60 one-dose screen, 48 h (100 = growth as untreated, 0 = no growth, -100 = all killed)
Details in all cases: 10 µM unless noted
NCI-H23 lung = tested on: NCI-H23 lung
NCI-H226 lung = tested on: NCI-H226 lung
NCI-H322M lung = tested on: NCI-H322M lung
HOP-62 NSCLC = tested on: HOP-62 NSCLC
NCI-H460 lung = tested on: NCI-H460 lung
786-0 renal = tested on: 786-0 renal
MDA-MB-231 breast = tested on: MDA-MB-231 breast
SF-268 CNS = tested on: SF-268 CNS
SF-539 CNS = tested on: SF-539 CNS
M14 melanoma = tested on: M14 melanoma
PC-3 prostate = tested on: PC-3 prostate
UACC-62 melanoma = tested on: UACC-62 melanoma
SK-MEL-28 melanoma = tested on: SK-MEL-28 melanoma
UO-31 renal = tested on: UO-31 renal
OVCAR-5 ovarian = tested on: OVCAR-5 ovarian
OVCAR-3 ovarian = tested on: OVCAR-3 ovarian
NCI/ADR-RES ovarian = tested on: NCI/ADR-RES ovarian
SW-620 colon = tested on: SW-620 colon
MCF7 breast = tested on: MCF7 breast
KM12 colon = tested on: KM12 colon

Measured: growth

CCOc1cc(/C=N\Nc2nnc(C)n2N)c(C)cc1N(CCCl)CCCl
active: NCI-H23 lung -20.2% | NCI-H460 lung 4.94% | PC-3 prostate 7.23% | UACC-62 melanoma -1.59% | UO-31 renal -42.2% | OVCAR-3 ovarian 4.15% | MCF7 breast 9.29%
inactive: NCI-H226 lung 26.6% | NCI-H322M lung 11.3% | HOP-62 NSCLC 22.6% | 786-0 renal 13.1% | MDA-MB-231 breast 38.2% | SF-268 CNS 28.2% | SF-539 CNS 34.5% | M14 melanoma 13.8% | SK-MEL-28 melanoma 37.4% | OVCAR-5 ovarian 52.6% | NCI/ADR-RES ovarian 10.7% | SW-620 colon 10.4% | KM12 colon 13.8%

CC(CC(C#N)(c1ccccc1)c1ccccc1)N1CCOCC1 (centres undefined)
inactive: NCI-H23 lung 106% | NCI-H226 lung 112% | NCI-H322M lung 107% | HOP-62 NSCLC 97.6% | NCI-H460 lung 112% | 786-0 renal 112% | MDA-MB-231 breast 94.4% | SF-268 CNS 101% | SF-539 CNS 101% | M14 melanoma 114% | PC-3 prostate 90.4% | UACC-62 melanoma 80.4% | SK-MEL-28 melanoma 123% | UO-31 renal 74.6% | OVCAR-5 ovarian 89.5% | OVCAR-3 ovarian 105% | NCI/ADR-RES ovarian 106% | SW-620 colon 106% | MCF7 breast 122% | KM12 colon 104%

O=C(O)c1[nH]c(=O)[nH]c(=O)c1F
inactive: NCI-H23 lung 93% | NCI-H226 lung 86.2% | NCI-H322M lung 92.5% | HOP-62 NSCLC 124% | NCI-H460 lung 47.9% | 786-0 renal 105% | MDA-MB-231 breast 108% | SF-268 CNS 86.7% | SF-539 CNS 82.5% | M14 melanoma 86.6% | PC-3 prostate 95.6% | UACC-62 melanoma 79.6% | SK-MEL-28 melanoma 94.7% | UO-31 renal 65.9% | OVCAR-5 ovarian 104% | OVCAR-3 ovarian 106% | NCI/ADR-RES ovarian 95% | SW-620 colon 72.7% | MCF7 breast 109% | KM12 colon 69.3%

COc1cc[c]([Hg][Cl])cc1
active: OVCAR-3 ovarian -71.5%
inactive: NCI-H23 lung 47% | NCI-H226 lung 100% | NCI-H322M lung 99.1% | HOP-62 NSCLC 82.6% | NCI-H460 lung 43.9% | 786-0 renal 56% | MDA-MB-231 breast 46.2% | SF-268 CNS 56.8% | SF-539 CNS 85.2% | M14 melanoma 17% | PC-3 prostate 77.6% | UACC-62 melanoma 12.5% | SK-MEL-28 melanoma 20.7% | UO-31 renal 96.6% | OVCAR-5 ovarian 105% | NCI/ADR-RES ovarian 86.2% | SW-620 colon 18.9% | MCF7 breast 27.9% | KM12 colon 102%

CC(C)(NC(=O)c1nn(CCCCCF)c2ccccc12)c1ccccc1
inactive: NCI-H23 lung 101% | NCI-H226 lung 80.2% | NCI-H322M lung 105% | HOP-62 NSCLC 94.2% | NCI-H460 lung 102% | 786-0 renal 89.3% | MDA-MB-231 breast 98.1% | SF-268 CNS 96% | SF-539 CNS 100% | M14 melanoma 85.5% | PC-3 prostate 65% | UACC-62 melanoma 75.4% | SK-MEL-28 melanoma 111% | UO-31 renal 76.3% | OVCAR-5 ovarian 103% | OVCAR-3 ovarian 105% | NCI/ADR-RES ovarian 92.8% | SW-620 colon 102% | MCF7 breast 98.3% | KM12 colon 107%

O=C(CCCN1CCC2(CC1)C(=O)NCN2c1ccc(F)cc1)c1ccc(F)cc1
inactive: NCI-H23 lung 98.2% | NCI-H226 lung 78.4% | NCI-H322M lung 90% | HOP-62 NSCLC 95.9% | NCI-H460 lung 96.8% | 786-0 renal 101% | MDA-MB-231 breast 98.1% | SF-268 CNS 112% | SF-539 CNS 93.2% | M14 melanoma 97.3% | PC-3 prostate 101% | UACC-62 melanoma 90.5% | SK-MEL-28 melanoma 118% | UO-31 renal 83.6% | OVCAR-5 ovarian 91.3% | OVCAR-3 ovarian 124% | NCI/ADR-RES ovarian 97.9% | SW-620 colon 106% | MCF7 breast 85.9% | KM12 colon 108%

CCOC(=O)/C(C#N)=C/c1ccc(N(CCCl)CCCl)cc1
inactive: NCI-H23 lung 94.9% | NCI-H226 lung 72.2% | NCI-H322M lung 110% | HOP-62 NSCLC 81.7% | NCI-H460 lung 41.4% | 786-0 renal 84.1% | MDA-MB-231 breast 90.8% | SF-268 CNS 77.5% | SF-539 CNS 84.9% | M14 melanoma 105% | PC-3 prostate 69.7% | UACC-62 melanoma 66.5% | SK-MEL-28 melanoma 99% | UO-31 renal 79.3% | OVCAR-5 ovarian 106% | OVCAR-3 ovarian 108% | NCI/ADR-RES ovarian 94.8% | SW-620 colon 87.3% | MCF7 breast 71.9% | KM12 colon 106%

OC1(c2ccccc2F)c2ccccc2C2=NCCN21 (centres undefined)
inactive: NCI-H23 lung 86.7% | NCI-H226 lung 84.8% | NCI-H322M lung 97.2% | HOP-62 NSCLC 84.9% | NCI-H460 lung 118% | 786-0 renal 96.6% | MDA-MB-231 breast 109% | SF-268 CNS 116% | SF-539 CNS 100% | M14 melanoma 107% | PC-3 prostate 95.6% | UACC-62 melanoma 96% | SK-MEL-28 melanoma 109% | UO-31 renal 84.2% | OVCAR-5 ovarian 98.6% | OVCAR-3 ovarian 87.9% | NCI/ADR-RES ovarian 86.6% | SW-620 colon 96.8% | MCF7 breast 103% | KM12 colon 105%

O=C(O)c1cccc(CCl)c1
inactive: NCI-H23 lung 108% | NCI-H226 lung 104% | NCI-H322M lung 107% | HOP-62 NSCLC 108% | NCI-H460 lung 103% | 786-0 renal 101% | MDA-MB-231 breast 113% | SF-268 CNS 102% | SF-539 CNS 94.3% | M14 melanoma 95.8% | PC-3 prostate 102% | UACC-62 melanoma 108% | SK-MEL-28 melanoma 110% | UO-31 renal 90.3% | OVCAR-5 ovarian 102% | OVCAR-3 ovarian 109% | NCI/ADR-RES ovarian 103% | SW-620 colon 110% | MCF7 breast 98.4% | KM12 colon 96.3%

N#Cc1ncc(/N=C/c2ccc(N(CCCl)CCCl)cc2)s1
active: NCI-H226 lung -19.1%
inactive: NCI-H23 lung 58.2% | NCI-H322M lung 121% | HOP-62 NSCLC 96.1% | NCI-H460 lung 22.7% | 786-0 renal 29% | MDA-MB-231 breast 94.5% | SF-268 CNS 65.5% | SF-539 CNS 40.7% | M14 melanoma 86.8% | PC-3 prostate 66.9% | UACC-62 melanoma 32% | SK-MEL-28 melanoma 102% | UO-31 renal 34.8% | OVCAR-5 ovarian 100% | OVCAR-3 ovarian 78.5% | NCI/ADR-RES ovarian 70.8% | SW-620 colon 79.4% | MCF7 breast 48.7% | KM12 colon 95.3%

CC(C)(O)/C=C/C(=O)[C@](C)(O)[C@H]1[C@H](O)C[C@@]2(C)[C@@H]3CC=C4[C@@H](C=C(O)C(=O)C4(C)C)[C@]3(C)C(=O)C[C@]12C
inactive: NCI/ADR-RES ovarian 12.2%
active: NCI-H23 lung -40.1% | NCI-H226 lung -33.9% | NCI-H322M lung -20.1% | HOP-62 NSCLC -64.2% | NCI-H460 lung -20.8% | 786-0 renal -96.2% | MDA-MB-231 breast -25% | SF-268 CNS -27.5% | SF-539 CNS -53.6% | M14 melanoma -75.3% | PC-3 prostate -58.8% | UACC-62 melanoma -29.9% | UO-31 renal -54.6% | OVCAR-5 ovarian -3.44% | OVCAR-3 ovarian -28.9% | SW-620 colon -20% | MCF7 breast 2.31% | KM12 colon -60.9%

Nc1cccc2c1Oc1ccccc1O2
inactive: NCI-H23 lung 105% | NCI-H226 lung 86.2% | NCI-H322M lung 102% | HOP-62 NSCLC 102% | NCI-H460 lung 190% | 786-0 renal 99.2% | MDA-MB-231 breast 93.1% | SF-268 CNS 176% | SF-539 CNS 112% | M14 melanoma 108% | PC-3 prostate 84.9% | UACC-62 melanoma 88.1% | SK-MEL-28 melanoma 124% | UO-31 renal 201% | OVCAR-5 ovarian 98.3% | OVCAR-3 ovarian 103% | NCI/ADR-RES ovarian 113% | SW-620 colon 107% | MCF7 breast 137% | KM12 colon 114%

Cc1cc([N+](=O)[O-])c(Cl)cc1NS(=O)(=O)c1ccccc1
inactive: NCI-H23 lung 76.5% | NCI-H226 lung 64.7% | NCI-H322M lung 85.4% | HOP-62 NSCLC 90% | NCI-H460 lung 73.2% | 786-0 renal 60.1% | MDA-MB-231 breast 108% | SF-268 CNS 90.3% | SF-539 CNS 60.6% | M14 melanoma 62.9% | PC-3 prostate 81.2% | UACC-62 melanoma 37.1% | SK-MEL-28 melanoma 76% | UO-31 renal 63.8% | OVCAR-5 ovarian 83.5% | OVCAR-3 ovarian 71.7% | NCI/ADR-RES ovarian 78.7% | SW-620 colon 93.9% | MCF7 breast 73.9% | KM12 colon 80.8%

NC(Cc1ccc(O)cc1)C(=O)N/N=C/c1ccc(N(CCCl)CCCl)cc1 (centres undefined)
inactive: NCI-H23 lung 69.6% | NCI-H226 lung 46.8% | NCI-H322M lung 102% | HOP-62 NSCLC 95.4% | NCI-H460 lung 27.1% | 786-0 renal 43% | MDA-MB-231 breast 73.7% | SF-268 CNS 55.9% | SF-539 CNS 33.3% | M14 melanoma 93.6% | PC-3 prostate 56% | UACC-62 melanoma 31.4% | SK-MEL-28 melanoma 108% | UO-31 renal 52.2% | OVCAR-5 ovarian 115% | OVCAR-3 ovarian 101% | NCI/ADR-RES ovarian 78.4% | SW-620 colon 86.9% | MCF7 breast 54.5% | KM12 colon 75%

O=c1cc[nH]c(=O)o1
inactive: NCI-H23 lung 105% | NCI-H226 lung 98.4% | NCI-H322M lung 105% | HOP-62 NSCLC 102% | NCI-H460 lung 106% | 786-0 renal 98.7% | MDA-MB-231 breast 117% | SF-268 CNS 99.9% | SF-539 CNS 104% | M14 melanoma 103% | PC-3 prostate 98% | UACC-62 melanoma 99.4% | SK-MEL-28 melanoma 111% | UO-31 renal 93.6% | OVCAR-5 ovarian 109% | OVCAR-3 ovarian 107% | NCI/ADR-RES ovarian 111% | SW-620 colon 107% | MCF7 breast 96.9% | KM12 colon 103%

CN1CCN(C(=O)COc2ccc(/C=C3\CC4C5CC=C6CC(Cl)CCC6(C)C5CCC4(C)C3=O)cc2)CC1 (centres undefined)
active: M14 melanoma -13%
inactive: NCI-H23 lung 71.2% | NCI-H226 lung 77.2% | NCI-H322M lung 85.7% | HOP-62 NSCLC 96.7% | NCI-H460 lung 17.2% | 786-0 renal 70.2% | MDA-MB-231 breast 75.2% | SF-268 CNS 73.2% | SF-539 CNS 93.6% | PC-3 prostate 71.3% | UACC-62 melanoma 90% | SK-MEL-28 melanoma 103% | UO-31 renal 99.9% | OVCAR-5 ovarian 99.7% | OVCAR-3 ovarian 76.1% | NCI/ADR-RES ovarian 69.2% | SW-620 colon 40.4% | MCF7 breast 83.9% | KM12 colon 72.9%
